Data from the supplement of paper PMC6555819.

Tests used:
Test in all cases: PBM binding z-score (relative to random genomic background probes); higher = stronger binding; sequences stand for … in GC…GCGATTGACAGCGTAGAATGAAGG
[1] = tested on: FXR:RXRa (NR concentration 270 nM, RXRa partner concentration 90 nM)
Procedure, shortened: (§1)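 The probes on custom Agilent 4×180K protein-binding microarrays were double-stranded, with 34-nt variable regions bearing direct-repeat seeds, single-nucleotide variants, half-site ablations and random human genomic background sequences. Incubation lasted 1 h with ligand-free nuclear receptor dimers in PBS pH 7.4, 2% milk, 0.02% Triton X-100, 1 mM DTT, 0.2 mg/mL BSA and 0.4 mg/ml salmon testes DNA. Antibodies against each partner (one per run) detected bound dimers, and fluorescence scans were regression-normalized. Binding z-scores take the random background probes as reference.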

[2] = tested on: LXRa homodimer (NR concentration 270 nM)
Procedure, shortened: as §1

[3] = tested on: LXRb homodimer (NR concentration 270 nM)
Procedure, shortened: as §1

[4] = tested on: PPARg:RXRa (NR concentration 180 nM, RXRa partner concentration 90 nM)
Procedure, shortened: as §1

[5] = tested on: PPARg:RXRa 270nM:90nM, anti-RXR (NR concentration 270 nM, RXRa partner concentration 90 nM)
Procedure, shortened: as §1

[6] = tested on: PPARg:RXRa 30nM:10nM, anti-RXR (NR concentration 30 nM, RXRa partner concentration 10 nM)
Procedure, shortened: as §1

[7] = tested on: PPARg:RXRa 90nM:30nM, anti-RXR (NR concentration 90 nM, RXRa partner concentration 30 nM)
Procedure, shortened: as §1

[8] = tested on: PPARg:RXRa DBDmut IVT, anti-RXR (DBD mutation: RXRa K156A/R161A, NR concentration 270 nM, RXRa partner concentration 90 nM)
Procedure, shortened: as §1

[9] = tested on: PPARa:RXRa (NR concentration 270 nM, RXRa partner concentration 90 nM)
Procedure, shortened: as §1

Sequence	PBM binding z-score [1]	PBM binding z-score [2]	PBM binding z-score [3]	PBM binding z-score [4]	PBM binding z-score [5]	PBM binding z-score [6]	PBM binding z-score [7]	PBM binding z-score [8]	PBM binding z-score [9]
AGAATGAGGTTACCAAAGTTCAGGGAAACGCTTG	3.73	7.31	-0.0133	3.65	4.08	1.65	3.24	3.96	–
AGTCAAAGTTCAGGACGACGTAACGTAAAGCACG	3.58	0.954	-0.163	4.42	4.5	1.87	4	-0.52	–
CCTTACGGGTCACTCCAGGTTATATCATCGGAGT	4.99	2.49	0.56	3.65	3.72	0.84	2.78	2.96	–
AGAATGAGATTACCAAAGATCAGGGAAACGCTTG	-0.562	-0.342	-0.574	0.538	-0.216	-0.00239	0.0878	-0.34	-0.285
ACTCGGATGACAAAGGTCAGAGCTACGCCAGTGA	3.55	1.58	0.503	4.68	5.37	3.76	5.58	0.169	4.38
ATCGAAAGGTCGTGAGGTAAGTATACAGAAAGGC	5.54	0.488	0.774	4.03	4.37	1.57	3.06	0.266	5.23
CCTTACGGGTCACTGACAGGTTATAGCGTTTGGA	5.14	0.362	0.00055	4.5	4.32	1.5	2.78	2.91	–
TCTAGTTGGTCACGGAGGTCCCACACGACGGGTA	-0.177	0.0478	-0.115	0.739	1.93	3.06	2.25	1.68	–
CACACTAGGTCACAGAGGTCAAAGTCCGTGCGTA	7.16	8.63	2.87	9.53	7.9	5.64	7.43	7.79	6.51
CCTACTGGTCCAAGGTCATTGATCAGTCAAAGCA	3.53	2.3	0.894	1.77	3.04	0.847	2.12	0.394	–
GCTGCTAGTTCAACTGATGGTCAGCTAAAGCTCG	-0.0566	-0.53	-0.641	-0.618	-0.212	-0.685	-0.415	-0.111	–
CGTCCAAGGTCAGCGGGTCAGTGAAAGCGACGTG	5.98	0.175	-0.324	4.41	4.84	1.19	2.81	3.12	4.79
AATACAAGGTCATCGTAGGCCAGAGTACGCACAG	7.64	6.1	3.33	6.55	5.94	2.73	5.04	3.93	–
CGTCCAAGGTCATTGGAGGTCAGTGAAGACAGAT	7.92	6.77	1.93	5.48	5.76	2.48	4.57	3.6	5.85
CCTTACGGGTCACGTGGTTATAGCACGACGAGCG	6.41	-0.108	-0.474	6.07	5.77	2.2	4.59	3.06	5.88
TCTAGTTGGTCACGGAGGTCACAAACGACGGGTA	2.95	2.21	0.892	3.15	3.83	3.19	3.12	2.44	–
CCTTACGGGTCACGAGGTTGTAGCACGACGAGCG	6.87	0.0323	-0.413	6.48	6.12	3.32	5.08	4	–
AGTCAAAGTTGAGGACGAGGTAACGTAAAGCACG	0.359	-0.388	-0.483	1.44	1.74	0.562	0.984	-0.189	–
ATATGTAGGTTACCTGGGGTCATTCAGACTAGGC	4.89	10.8	2.55	7.13	6.14	3.84	5.9	7.37	–

Sequence	PBM binding z-score [1]	PBM binding z-score [2]	PBM binding z-score [3]	PBM binding z-score [4]	PBM binding z-score [5]	PBM binding z-score [6]	PBM binding z-score [7]	PBM binding z-score [8]	PBM binding z-score [9]
CCGAGTTGGTCAAGGTCACACACGCTATAGGTAC	4.37	1.98	0.352	3.12	3.37	0.931	2.65	1.59	4.35
TACCCTAGGTCATTCAGGGGCCAGTATAGAAAGC	4.73	8.12	4.99	2.52	2.63	0.859	2.15	1.8	–
ACTTACGGCTCAACGAGGTTATAGCACGCGTATA	0.333	0.28	0.162	0.821	-0.0206	-0.186	-0.0465	-0.0346	–
AGAATGGGGTTACCAAAGATCAGGGAAACGCTTG	3.7	-0.351	0.166	4.62	4.32	1.72	3.47	4.37	5.05
ATCGAAAGGTCGACCAGGTGAGTATACACCGTTT	4.91	0.21	0.349	3.14	3.34	1.16	2.44	0.539	–
ATATGTAGGTTAGCTGGGGTCCTTCAGACTAGGC	0.425	-0.109	0.384	2.96	2.75	0.715	1.78	6.27	2.78
ATCGAAAGGTCTAAGGTGAGTATACCCACCCGAA	0.614	-0.103	-0.0723	1.52	2.08	0.802	1.56	-0.401	–
GGAACGAGGGCATTCGAGTTCATAGCATGGCGAT	3.41	6.2	-0.617	1.4	1.33	-0.096	0.725	2.82	–
CCTTACGGGTTACTCCAGGTTATAGCATCGGAGT	2.01	5.38	-0.167	0.504	0.711	-0.136	0.413	0.986	–
TCTTGTAGATCGATAGAGGTTAAGAAAGTGCGCT	0.392	-0.317	-0.0814	-0.159	1.66	2.48	1.93	0.891	–
CCTACTGGACCAAGGTCATTGATCAGTCAAAGCA	3.24	1.96	0.618	2.11	2.77	0.593	1.95	2.03	–
AGTCAAAGTTCATCTAGGTCACGTAAGATATGCT	7.54	7.38	2.1	7.93	7.25	4.56	6.61	3.49	–
GCTTACGGGTCCAAGGTTATAGCATGAATAGAAT	0.369	-0.143	-0.0563	1.97	2.86	1.43	2.47	0.18	–
CCTACTGGGCCGTTCAGAGGTCATTGATCATATG	2.45	5.59	0.189	1.33	2.48	0.658	1.67	1.34	–
CAAACTAGGTCACAGTGGTCAAAGTCCGTGCGTA	4.01	0.593	-0.0137	8.83	6.97	5.52	7.04	8.5	–
ATCTCTAGGTTAAGATAGTTCAGTGAATGCAAAT	0.821	2.52	0.754	1.39	1.66	0.609	1.15	3.33	–
CCTACTGGGCCAAAAAGGTCATTGATGCCGATAA	3.46	3.19	-0.142	3.35	3.98	1.41	3.38	3.88	–
TAGCCTAGGTCATTCAGGGGCCACTATAGAAAGC	4.76	1.27	1.1	2.63	2.83	0.439	2.09	2.08	–
ATATGTAGGTTACATCCGGGTCATCCAGGCTATG	1.91	1.67	0.838	6.12	5.21	2.47	4.55	7.32	–

Sequence	PBM binding z-score [1]	PBM binding z-score [2]	PBM binding z-score [3]	PBM binding z-score [4]	PBM binding z-score [5]	PBM binding z-score [6]	PBM binding z-score [7]	PBM binding z-score [8]	PBM binding z-score [9]
CAAACTAGGTCAAAAGGTCAAAGTCCGCTTCCCG	7.44	6.17	2.63	10.2	8.73	7.62	9.1	8.5	–
TCTGCTAGGTCAACGTTGGTCAGCTAATCTGCTA	3.38	-0.139	0.362	2.49	3.4	1.9	2.71	3.92	–
CCTACGGGGCCACGAAAGGTCATTGATTCAGTGA	4.71	4.26	0.262	2.82	3.88	1.18	2.46	1.57	–
AGAATGAGGTTAAACGTAGATCAGGGAAGAAAGT	4.05	-0.194	0.141	4	4.04	1.87	3.12	6.01	–
AGAATGAGGTTAAGTTCAGGGAAACAGAATACAT	4.05	0.441	-0.00698	3.45	3.89	1.62	3.51	3.13	–
TCTCGGAGGAAACGAAAGGTCAGAGCTCGACATC	1.86	2.91	-0.0498	1.74	3.9	2.92	3.77	1.21	–
CGTCCAAGGTCAATGCTAGATCAGTGAAAGCATT	6.47	0.407	0.497	3.65	4.19	1.52	2.91	3.16	–
CTCGAAAGGTCGTGCTCAGATGAGTATACCAAAC	5.4	0.0537	0.486	2.71	3.42	0.769	2.09	0.422	–
CCTAGCAGGCCAATCTAGGTCACTCAAGGCTTGA	1.46	0.192	-0.859	2.1	2.47	0.115	1.49	5.08	–
AATACAGGGTCATCTTAGGCCAGAGTACGCACAG	7.35	2.36	1.74	6.19	5.79	2.46	4.59	2.7	–
ATCGAAAGGTCCAAGGTGAGTATACCCACCCGAA	0.219	-0.213	0.175	1.01	0.802	0.219	0.627	-0.563	–
CGAACTAGGTCATTGACAGGACAATGAATAGTAA	4.51	0.605	-0.0587	7.97	6.6	3.9	5.84	8.11	–
AGAATGAGGTTACTAAAGATCAGGGAAACGCTTG	1.18	0.111	0.0247	1.81	1.58	0.706	1.07	3.7	–
CAAACTAGGTCACTAAAGGTCAAAGTCGAATGAC	7.13	10.4	4.07	10.1	8.33	6.31	8.16	8.1	–
TCTCGGAGGACACAAAGGTCAGAGCTTTCCAGAG	3.05	2.17	-0.2	3.27	4.43	3.16	4.07	1.57	–
ACTCGGAGGACAAAGGTCAGGGCTACGCCAGTGA	4.61	1.43	-0.0403	9.17	7.08	5.85	7.6	0.813	–
TAGCCTAGTTCATGCGGGCCAGTATAGTGTCGGC	-0.33	-0.511	-0.772	-0.0909	-0.0482	-0.651	-0.319	0.864	–
CCTACTGGGTCACGAAAGGTCATTGATTCAGTGA	6.45	6.45	0.81	9.12	7.71	5.23	6.95	7.12	–
